# Whole data set: some 25,000 sequences, median “ln(normalized median fluorescence intensity)” near 9.7, cut for the highest 2% near 11. For the sample, the highest values were picked, then their nearest neighbours and some sequences at random.
# Test system: PfAP2-HC AP2 domain (GST-tagged)
# Assay: gcPBM binding intensity (ln(normalized median fluorescence intensity)); higher = stronger DNA binding
# Summary of the method: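 An Agilent 4 × 180k array of primer-extended double-stranded 36-bp intergenic genomic probes, with negative controls, was incubated for 1 h with GST-tagged P. falciparum DNA-binding domains expressed in E. coli. Alexa488 anti-GST antibody detected bound protein, scanned at 488 nm. Binding intensity is the highest Masliner-normalised natural-log median intensity across replicate spots of either probe orientation.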
row,Sequence,gcPBM binding intensity (ln)
1,CATTTGCCCAGGCACACACACATAAAAAGAAAAATA [CACACA_site356],10.2
2,CGTGGGAGCGGACACACACACACACCCATATATATA [CACACA_site4340],10.4
3,CAATTTGGTGTACAGGTGCACATGCCTCACGATAAA [GTGCAC_site9650],9.61
4,AAAAAAAAAAAAAACACACACACACCCATACAAAAT [CACACA_site1446],11.6
5,ATAAAATGGGCAAACACACACAAAAAAAAGATATAT [CACACA_site1648],10.3
6,CAAAAGAAGGTAAACACACACACACGCATACAAAAA [CACACA_site7724],10.4
7,ACCTATTTCAAACACACACACACACTAGCAAACATA [CACACA_site4695],10.9
8,GATGTTGCAAAATTCTGTACATATAAATGTATACAT [XGTACX_site5009],9.64
9,CTAAAATACAGACACACACACACATATATATATATA [CACACA_site4150],11
10,AATATAATATATATTAGTACATATATATATATATAT [XGTACX_site870],9.58
11,CATATAAATAAATACACACACACACGCCTTATAATT [CACACA_site7830],11.6
12,TTTATTCAAATATAATGTACTTTCTACAAATTCAAT [XGTACX_site8119],9.43
13,AAAGGATGTAATATAAACATATATATGTATATATAT [TGCATGCA_negctrl_site347],9.79
14,AAATAATATATTCCTTGTACTTATTTCAATGAATTC [XGTACX_site7719],9.64
15,ATGTTACACAGACACACACACATAAAAAAACAAAAA [CACACA_site7516],10.4
16,ATATATACAAGTATTTTTTTTTCAAACATTATTTTT [CACACA_negctrl_site1808],9.68
17,CAAGCACCCAGACACACACACACACCCACACCCACA [CACACA_site369],11.2
18,AAAAATTAAATAAATTTACACACTAATAATTACATA [CACACA_site8260],9.63
19,TATATAAAGAAACACACACACACCTTATAATTATTA [CACACA_site4062],11.2
20,TTTTTTTCTTTTCAAACACACAATTGGTATATATTA [CACACA_site3320],9.81
21,TAAACAGACATATAAACACACATATAAACCGACATA [CACACA_site2478],10.3
22,GACACCCATAAATATACACACGCACAACACAAAATA [CACACA_site8944],9.98

row,Sequence,gcPBM binding intensity (ln)
1,CGCACTAAAAAACACACACACACACCCATATATATA [CACACA_site4152],11
2,TATAAGAGAATATATACACACAAAAATAAATACAGT [CACACA_site5000],10.9
3,AAAAATTTCATATTCACACACAAAAAAAAAAAATAT [CACACA_site1592],9.96
4,AAACAATTTAGACATACACACAAAAATAATATTATA [CACACA_site384],10.3
5,AAATAAATACTAGGCACACACACATATATATATATA [CACACA_site2079],11
6,CAAAAAAAATTATACACACACACACCGATATATATA [CACACA_site4719],11.1
7,TATACGCAGAAACACACACACATACACCCACATACA [CACACA_site1723],10.6
8,TATTACCCATATTATACACACATATATTATATATAT [CACACA_site1567],10.2
9,GAAAATAAAAAATATGAACACACATATATAACAAAA [CACACA_site7975],10.5
10,ACATATCTATCGTTTTTAATTGTATATTATTATAAC [TGCATGCA_negctrl_site144],9.76
11,AAATATAAAAAATATACACACATATAAAATCTATAT [CACACA_site7406],9.91
12,TACAATTTAAAACACACACACAATAATACATATATA [CACACA_site1251],11
13,AGAAAAGAAATTAGTTGTACTCTGATGAATTATCCT [XGTACX_site6284],9.5
14,CACAAACAAAAACACACACACACACCGACAAAAATG [CACACA_site5362],10.6
15,AAAAAAAACGGACACACACACATACAAAATATATAT [CACACA_site4910],10.8
16,AATATATACACATGCGCACACACAAGTGGGAAATTT [CACACA_site8527],10.2
17,TATTAATTATTATGACATACATATCAGTTATTAAAA [CACACA_negctrl_site600],9.35
18,AAACAAAAAATTTAAAGTACAAAAATTATGATTGTT [XGTACX_site465],9.62
19,TTTTTTTTGTGTTCAAGTACAAAATTTTAAAGGTCA [XGTACX_site4011],9.26
20,TACATATATATATACACACATACATATATATACGCA [CACACA_site792],9.85
21,GTATTTTTAAATGACACACACATATATATATATATA [CACACA_site1662],10.1
22,TAATTACCATATGGTACACACATATATATCTGTATA [CACACA_site5849],9.96

row,Sequence,gcPBM binding intensity (ln)
1,TTTGTAAGTCTTTGTTGTACTCAATAGAATGAAGAA [XGTACX_site8930],9.45
2,TATAAATAAAGACACACACACATATAAATAAATATA [CACACA_site7155],10.5
3,AATATAAAAATGTTTACACACACACGGAAATATATT [CACACA_site7226],10.3
4,ACCTATTTCAAACACACACACACACCCACAAACATA [CACACA_site977],10.9
5,CCCTTTTTTTTTTAATGTACATATAATTATATATTT [XGTACX_site8568],9.88
6,CACGCGCCCGGACACACACACACACCCATATATATA [CACACA_site5251],11.3
7,GTTATAGAAGCATTCACACACACACCCACATACACA [CACACA_site1465],11.2
8,TGAATAAATCAAAGCACACATACACCCACATATATA [CACACA_site286],10.2
9,TAAAGAAATAAATACATACACACATATATATATATA [CACACA_site3363],9.89
10,ATAAAGAAAAATAGAAGTACATATATGCATGTTAAT [XGTACX_site4480],9.86
11,ATAGTATACAGACACACACACACACCCATATATATA [CACACA_site1736],11.7
12,AAAAAATTTATAAAAGCACACAAAATAAAAAAAAAT [CACACA_site8420],9.78
13,ATCACATAAAATATGAATATATATTTTATATATATA [CACACA_negctrl_site340],9.53
14,TAGAAGCATGGACACACACACATACATACCCATACA [CACACA_site4916],11.2
15,TTATACTGTATAGTCGCACACAAAAATATAAAATAT [CACACA_site3869],9.98
16,ATATATATATATATGTGTACATATATATATCATATG [XGTACX_site3126],9.68
17,AAACTTGACAGACACACACACACATATATAAAAAAA [CACACA_site757],10.4
18,AGAGCATAATAAAACACACACATACATACATATATA [CACACA_site935],10.3
19,AAAATAATGTATATAGTGCAAATGAAAACGAAAAAA [GTGCAC_site9455],10.1
20,CAATTTTACTCATAAACACACATATAGATGTTATTA [CACACA_site7474],9.6
21,AAAAAAAAAAAAAAAAAAAAATATATATATATATAT [GTGCAC_negctrl_site426],9.47
22,TAAATAAAAAGACACACACACATATTTATATTTATA [CACACA_site7135],10.4

row,Sequence,gcPBM binding intensity (ln)
1,ACCCATAAAAAGGATACACACACACCCACCCATATA [CACACA_site8205],10.6
2,TATATATCAATATACACACACACATATTTATTTATA [CACACA_site6858],10.4
3,CACAAGAAAATTCACACACACACATATATATATATA [CACACA_site3880],10.9
4,TTTTTTACATCCATAAAACTTTTTCTCTTTTAAAAT [CACACA_negctrl_site1745],9.43
5,CACCCACCCAGACACACACACACAAAAAAAAAAAGA [CACACA_site499],11.2
6,CAACATTTGAGACACACACACATACAAACAAACAAA [CACACA_site7538],11.2
7,CGCACAGACGGACACACACACACATATATATATATA [CACACA_site5249],11.1
8,TTTTTGTTACCTATTGTGCACTTCATATAAATTAAA,9.74
9,GTTATAAATAAATATACACACATATATAAAATACAT [CACACA_site7146],9.97
10,CTATTTCAGAAACACACACACACAAACAAACATATA [CACACA_site978],10.4
11,AAAAATTTGGCATACACACACACACCCACACCCACA [CACACA_site587],10.4
12,AAAATATAATATATTACACACATATATTTTATAAGT [CACACA_site668],9.82
13,TATATATATATATATTGTACATAATGTATATATGTT [XGTACX_site3448],9.74
14,GCTTGGATATATTAATGTACTTATATATTATGTTGT [XGTACX_site3768],9.82
15,ATGGGACAGATATATACACACATATAAATATAAATA [CACACA_site6684],10
16,ACAAATAAATAAATATGTACTTAATTATATAATTGA [XGTACX_site5626],9.5
17,AAAAATAATGCACATATATATAATATGTATATGTAT [CACACA_negctrl_site443],9.75
18,ATATAGAAAATGCATACACACTTTATAAATATATTT [CACACA_site6553],9.82
19,AAATATATATATATAATACACACTAAAGTAACATAA [CACACA_site2870],10
20,TATATATAGAAACACACACACATATATATATATATA [CACACA_site773],10.5
21,TGTACGTTTTTTAACACACACACAAAAAAAAAAAAA [CACACA_site6006],9.84

# Source: the supplement of paper PMC11417369
